Experimental data published in PubChem BioAssay AID588719 (Southern Research Specialized Biocontainment Screening …, 2011).
The campaign covered roughly 1,500 compounds. About 920 (61%) were called active. The rule behind the calls is not given here. So high a share suggests a set chosen from earlier hits. Some of the results follow. Results with a measured potency or affinity are listed apart.

Assay: Vero 76 cell cytotoxicity, dose response, cytotoxicity control for VEEV inhibitor project (AID 588719)
Conditions: Vero 76 cells viability, cytotoxicity counter-screen; series mostly up to 25 µM; viability: at the top concentration

SMILES	viability
Cn1c(SCC(=O)c2ccccc2)nnc1-c1ccccn1	96.8% (inactive)
O=C(Nc1ccccc1)N1CCN(C2c3ccccc3-c3ccccc32)CC1	87.6% (inactive)
CCc1cc(C(=O)c2ccc(OC)cc2)c(NC(=O)CN2CCN(C)CC2)s1	72% (inactive)
Cc1ccc(-c2nc(CCN3C(=O)c4ccccc4C3=O)cs2)cc1	101% (inactive)
CC(=O)N1CCC(C(=O)Nc2cc(S(=O)(=O)N3CCCCC3)ccc2C)CC1	94% (inactive)
CCN(CC)c1ccc(S(=O)(=O)N2CCOCC2)cc1NC(=O)COC(=O)/C=C/c1ccc(C)o1	72.2% (inactive)
COCOCCn1cc(CN2CCS(=O)(=O)N(Cc3ccc(-c4ccc(F)nc4)cc3)C(CC(C)C)C2=O)nn1 (centres undefined)	79.3% (inactive)
CN1CCN(c2ccc(-c3cccc(NC(=O)COc4ccc(Cl)cc4Cl)c3)nn2)CC1	89.2% (inactive)
Cc1ccc(C(C[N+](=O)[O-])Sc2ccc(N)cc2)cc1 (centres undefined)	91.3% (inactive)
COc1ccc(CCNc2cc(C)nc3c(-c4ccccc4)cnn23)cc1OC	75.9% (inactive)
CCOC(=O)C1CCN(C(c2ccccn2)c2c(C)[nH]c3ccccc23)CC1 (centres undefined)	83.3% (inactive)
O=c1[nH]c(-c2ccccn2)nc2sc(-c3ccccc3)cc12	44.6% (inactive)
C=CCn1c(SCC(=O)c2cccs2)nc2sc(C)c(C)c2c1=O	70.5% (inactive)
Cn1c(=O)c2[nH]c(CSCc3ccccc3)nc2n(C)c1=O	90.8% (inactive)
Cc1ccc(CNc2ccc(O)cc2)cc1	93.9% (inactive)
O=C(/C=C/c1ccc2c(c1)OCO2)c1ccccn1	88.9% (inactive)
CN1C/C(=C\c2ccc(N3CCOCC3)cc2)C(=O)/C(=C/c2ccc(N3CCOCC3)cc2)C1	89.8% (inactive)
Nc1cnn(C2OC(CO)C(O)C2O)c(=O)n1 (centres undefined)	76.1% (inactive)
Cc1ccccc1Oc1ccc2c(c1)[C@@H]1C[C@H](N(C)C(=O)c3ccco3)[C@H]([C@H](C)O)C(=O)N1CC2	94% (inactive)
CCOC(=O)c1oc2ccc(Br)cc2c1NC(=O)CN1CCN(C)CC1	71.7% (inactive)
CCOc1ccc(-c2c(C(=O)N/N=C(\C)c3cccs3)nnn2-c2nonc2N)cc1	85.8% (inactive)
Cc1nn(CC(=O)Nc2nccs2)c(C)c1[N+](=O)[O-]	101% (inactive)
O=C1CCCCC1Nc1ccc2ccccc2c1 (centres undefined)	77.6% (inactive)
CC(C)(C)C1CCC(=NNc2ccc(S(N)(=O)=O)cc2[N+](=O)[O-])CC1 (centres undefined)	75.6% (inactive)
NC(=S)N/N=C/c1ccc(-c2ccc(SC(F)F)cc2)o1	85.5% (inactive)
CCN1CCN(CCCNC(=O)c2cc3c(s2)-c2ccccc2OC3)CC1	72.1% (inactive)
CCN(CC)CCCNC(=O)c1ccc2c(Cl)c3c(nc2c1)CCCC3	71.7% (inactive)
O=C1CC(/C=C/c2ccc(Cl)cc2)=Nc2ccccc2N1	103% (inactive)
CN1CCN(NC(=O)c2cc(-c3cccc(Cl)c3)nc3ccccc23)CC1	73.1% (inactive)
